# Data as given in PubChem BioAssay (NCI).
# Several values for one entry are separate records, joined by “and”; a condition that tells them apart may be missing. Equal entries are not always repeated. The panel holds about 83,000 compounds, 20% with a hit somewhere; the sample as a whole holds those more often.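 Growth was measured after 48 h exposure to one concentration of compound in 96-well plates. Values under 10 count as active.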 Values without a mark were called inactive. Activity calls are given as the source filed them.
# Tests used:
# Assay in all cases: NCI-60 one-dose screen, 48 h (100 = growth as untreated, 0 = no growth, -100 = all killed)
# [1] = system: HCT-15 colon; conditions: 10 µM unless noted
# [2] = system: HT29 colon; conditions: 10 µM unless noted
# [3] = system: SNB-75 CNS; conditions: 10 µM unless noted
# [4] = system: SNB-19 CNS; conditions: 10 µM unless noted
# [5] = system: U251 CNS; conditions: 10 µM unless noted
# [6] = system: PC-3 prostate; conditions: 10 µM unless noted
# [7] = system: UACC-62 melanoma
# [8] = system: LOX IMVI melanoma; conditions: 10 µM
# [9] = system: SK-MEL-28 melanoma; conditions: 10 µM unless noted
# [10] = system: SK-MEL-2 melanoma; conditions: 10 µM unless noted
# [11] = system: EKVX NSCLC; conditions: 10 µM unless noted
# [12] = system: SN12C renal; conditions: 10 µM unless noted
# [13] = system: UO-31 renal; conditions: 10 µM unless noted
# [14] = system: TK-10 renal
# [15] = system: ACHN renal; conditions: 10 µM unless noted
# [16] = system: CAKI-1 renal; conditions: 10 µM unless noted
# [17] = system: A498 renal; conditions: 10 µM unless noted
# [18] = system: CCRF-CEM leukemia; conditions: 10 µM unless noted
# [19] = system: MOLT-4 leukemia; conditions: 10 µM unless noted
# [20] = system: SK-MEL-5 melanoma; conditions: 10 µM unless noted
smiles,measurement,setting,value
C/C=C/C1OCC(CC)C(CCC)O1 (stereo unspecified),growth,[1],111%
same,growth,[2],105%
same,growth,[3],90.2%
same,growth,[4],99.7%
same,growth,[5],104%
same,growth,[6],98.9%
same,growth,[7]; 10 µM unless noted,101%
same,growth,[8],113%
same,growth,[9],112%
same,growth,[10],102%
same,growth,[11],105%
same,growth,[12],99.5%
same,growth,[13],81.1%
same,growth,[14]; 10 µM unless noted,101%
same,growth,[15],110%
same,growth,[16],99.9%
same,growth,[17],91.7%
same,growth,[18],85.4%
same,growth,[19],94%
C#CC(O)c1ccccc1 (stereo unspecified),growth,[1],103%
same,growth,[2],105%
same,growth,[3],103%
same,growth,[4],104%
same,growth,[5],97.2%
same,growth,[6],97.3%
same,growth,[7]; 10 µM unless noted,103%
same,growth,[8],103%
same,growth,[9],109%
same,growth,[10],106%
same,growth,[11],103%
same,growth,[12],104%
same,growth,[13],101%
same,growth,[14]; 10 µM unless noted,99.5%
same,growth,[15],104%
same,growth,[16],103%
same,growth,[19],99.4%
COc1cc(CC#N)c([N+](=O)[O-])cc1OC,growth,[1],116%
same,growth,[2],108%
same,growth,[3],107%
same,growth,[4],109%
same,growth,[5],95.8%
same,growth,[6],101%
same,growth,[7]; 10 µM unless noted,99.8%
same,growth,[8],102%
same,growth,[9],107%
same,growth,[10],109%
same,growth,[11],111%
same,growth,[12],104%
same,growth,[13],96%
same,growth,[14]; 10 µM unless noted,101%
same,growth,[15],109%
same,growth,[16],102%
same,growth,[17],107%
same,growth,[18],103%
same,growth,[19],94.6%
Cc1ccc(/C=N/NC(N)=S)s1,growth,[1],109%
same,growth,[2],110%
same,growth,[3],91.2%
same,growth,[4],103%
same,growth,[5],102%
same,growth,[6],92.2%
same,growth,[7]; 10 µM unless noted,102%
same,growth,[8],101%
same,growth,[9],113%
same,growth,[10],102%
same,growth,[11],96%
same,growth,[12],99%
same,growth,[13],90.5%
same,growth,[14]; 10 µM unless noted,105%
same,growth,[15],103%
same,growth,[16],92%
same,growth,[17],95.2%
same,growth,[18],100%
O=[N+]([O-])c1c(O)c(CNCCCO)cc(CNCCCO)c1O,growth,[1],106%
same,growth,[2],107%
same,growth,[3],91.2%
same,growth,[4],105%
same,growth,[5],99.6%
same,growth,[6],88.7%
same,growth,[7]; 10 µM unless noted,97.7%
same,growth,[8],93.9%
same,growth,[9],121%
same,growth,[10],87.9%
same,growth,[11],96.1%
same,growth,[12],104%
same,growth,[13],63.7%
same,growth,[14]; 10 µM unless noted,111%
same,growth,[15],93.9%
same,growth,[16],100%
same,growth,[17],130%
same,growth,[18],119%
same,growth,[19],73.2%
Nc1cc(F)ccc1[N+](=O)[O-],growth,[1],102%
same,growth,[2],109%
same,growth,[3],85.9%
same,growth,[4],102%
same,growth,[5],106%
same,growth,[6],87.5%
same,growth,[7]; 10 µM unless noted,101%
same,growth,[8],100%
same,growth,[9],104%
same,growth,[10],114%
same,growth,[11],100%
same,growth,[12],98.6%
same,growth,[13],94.2%
same,growth,[14]; 10 µM unless noted,104%
same,growth,[15],104%
same,growth,[16],92.2%
same,growth,[18],110%
same,growth,[19],109%
Oc1cccc(CNC2CCCCC2)c1,growth,[1],105%
same,growth,[2],100%
same,growth,[3],90.4%
same,growth,[4],95%
same,growth,[5],106%
same,growth,[6],99.8%
same,growth,[7]; 10 µM unless noted,96.5%
same,growth,[8],113%
same,growth,[9],110%
same,growth,[10],115%
same,growth,[11],115%
same,growth,[12],106%
same,growth,[13],86.6%
same,growth,[14]; 10 µM unless noted,105%
same,growth,[15],107%
same,growth,[16],106%
same,growth,[18],107%
same,growth,[19],106%
O=S(=O)(O)C(C(I)I)S(=O)(=O)O,growth,[1],110%
same,growth,[2],118%
same,growth,[3],98.3%
same,growth,[4],113%
same,growth,[5],96.3%
same,growth,[6],95.7%
same,growth,[7]; 10 µM unless noted,110%
same,growth,[8],101%
same,growth,[9],114%
same,growth,[10],109%
same,growth,[11],112%
same,growth,[12],110%
same,growth,[13],89.6%
same,growth,[14]; 10 µM unless noted,111%
same,growth,[15],114%
same,growth,[16],100%
same,growth,[17],106%
same,growth,[18],105%
same,growth,[19],103%
NCC(O)C(O)C(O)C(O)CO (stereo unspecified),growth,[1],106%
same,growth,[2],95.9%
same,growth,[3],91.8%
same,growth,[4],104%
same,growth,[5],90.5%
same,growth,[6],81.4%
same,growth,[20],101%
same,growth,[8],97.8%
same,growth,[9],108%
same,growth,[10],96.4%
same,growth,[11],102%
same,growth,[12],96.2%
same,growth,[14]; 10 µM unless noted,88.5%
same,growth,[15],105%
same,growth,[16],88.6%
same,growth,[17],98.6%
same,growth,[18],89.8%
same,growth,[19],101%
C=CCOc1ccc(Cl)cc1Cl,growth,[1],104%
same,growth,[2],112%
same,growth,[3],90.3%
same,growth,[4],114%
same,growth,[5],106%
same,growth,[6],88.2%
same,growth,[7]; 10 µM unless noted,92.7%
same,growth,[8],99.6%
same,growth,[9],115%
same,growth,[10],119%
same,growth,[11],103%
same,growth,[12],105%
same,growth,[13],93.5%
same,growth,[14]; 10 µM unless noted,113%
same,growth,[15],102%
same,growth,[16],98%
same,growth,[17],107%
same,growth,[19],52%
CCCC1OC(c2ccco2)OCC1CC (stereo unspecified),growth,[1],97.2%
same,growth,[2],103%
same,growth,[3],84.2%
same,growth,[4],98.2%
same,growth,[5],94.8%
same,growth,[6],92.5%
same,growth,[7]; 10 µM unless noted,91.7%
same,growth,[8],95.1%
same,growth,[9],113%
same,growth,[10],97.7%
same,growth,[11],96.4%
same,growth,[12],98.4%
same,growth,[13],77.6%
same,growth,[14]; 10 µM unless noted,97.1%
same,growth,[15],105%
same,growth,[16],88.2%
same,growth,[17],94.6%
same,growth,[18],93%
same,growth,[19],89.3%
c1ccc(-c2ccc3ccccc3c2)cc1,growth,[1],107%
same,growth,[2],80.8%
same,growth,[3],107%
same,growth,[4],100%
same,growth,[5],92.7%
same,growth,[6],90.8%
same,growth,[7]; 10 µM unless noted,95.4%
same,growth,[8],95.7%
same,growth,[9],107%
same,growth,[10],76.6%
same,growth,[11],103%
same,growth,[12],96.1%
same,growth,[13],85.2%
same,growth,[14]; 10 µM unless noted,97.7%
same,growth,[15],88.9%
same,growth,[16],97.9%
same,growth,[17],84%
same,growth,[18],99.6%
same,growth,[19],80.8%
CCOC(OCC)C(=O)c1ccccc1,growth,[1],104%
same,growth,[2],92.7%
same,growth,[3],94.1%
same,growth,[4],103%
same,growth,[5],95%
same,growth,[6],85%
same,growth,[7]; 10 µM unless noted,111%
same,growth,[8],95.4%
same,growth,[9],104%
same,growth,[10],88.8%
same,growth,[11],109%
same,growth,[12],101%
same,growth,[13],82.6%
same,growth,[14]; 10 µM unless noted,84.1%
same,growth,[15],99.3%
same,growth,[16],107%
same,growth,[17],94%
same,growth,[18],99.8%
same,growth,[19],124%
CC(C)(C)[Si](C)(C)OCC1OC(n2cnc3c(N)ncnc32)CC1OS(C)(=O)=O (stereo unspecified),growth,[1],115%
same,growth,[2],108%
same,growth,[3],97.4%
same,growth,[4],108%
same,growth,[5],91.7%
same,growth,[6],103%
same,growth,[7]; 10 µM unless noted,90.4%
same,growth,[8],95.4%
same,growth,[9],105%
same,growth,[10],105%
same,growth,[11],105%
same,growth,[12],101%
same,growth,[13],86.8%
same,growth,[14]; 10 µM unless noted,99.7%
same,growth,[15],114%
same,growth,[16],96.2%
same,growth,[17],67.6%
same,growth,[18],101%
C=CCc1cc(OC)c(OC)c(OC)c1,growth,[1],99.1%
same,growth,[2],98%
same,growth,[3],101%
same,growth,[4],103%
same,growth,[5],102%
same,growth,[6],100%
same,growth,[7]; 10 µM unless noted,97.4%
same,growth,[8],102%
same,growth,[9],115%
same,growth,[10],108%
same,growth,[11],111%
same,growth,[12],99.5%
same,growth,[13],105%
same,growth,[14]; 10 µM unless noted,104%
same,growth,[15],108%
same,growth,[16],100%
same,growth,[17],100%
same,growth,[18],104%
same,growth,[19],104%
C=CC(C)(C)n1cc(C2=C(O)C(=O)C(c3cn(C(C)(C)C=C)c4ccccc34)=C(O)C2=O)c2ccccc21,growth,[1],84.2%
same,growth,[2],99.3%
same,growth,[3],67.8%
same,growth,[4],80.2%
same,growth,[5],82.6%
same,growth,[6],80.8%
same,growth,[7]; 10 µM,100%
same,growth,[7]; 100 µM,-85.8% (active) and -96.5% (active)
same,growth,[8],97.2%
same,growth,[10],95.9%
same,growth,[11],87.2%
same,growth,[12],101%
same,growth,[13],74.1%
same,growth,[14]; 10 µM,92.7%
same,growth,[14]; 100 µM,-99.2% (active) and -100% (active)
same,growth,[15],94.4%
same,growth,[16],89.7%
same,growth,[18],78.5%
same,growth,[19],88.7%
Cc1c(Cl)cccc1NC(=S)NC(=O)c1ccccc1,growth,[1],92.6%
same,growth,[2],90.3%
same,growth,[3],90.5%
same,growth,[4],107%
same,growth,[5],84.9%
same,growth,[6],89.2%
same,growth,[7]; 10 µM unless noted,92.7%
same,growth,[8],99.3%
same,growth,[9],102%
same,growth,[10],96%
same,growth,[11],71.6%
same,growth,[12],98.6%
same,growth,[13],85.5%
same,growth,[14]; 10 µM unless noted,93.5%
same,growth,[15],113%
same,growth,[16],79.4%
same,growth,[18],95.3%
O=C(NCc1ccccc1)/C(=C/c1ccccc1)NC(=O)c1ccccc1,growth,[1],106%
same,growth,[2],92.9%
same,growth,[3],98.1%
same,growth,[4],97.1%
same,growth,[5],93.4%
same,growth,[6],88.5%
same,growth,[7]; 10 µM unless noted,93.5%
same,growth,[8],98.3%
same,growth,[9],117%
same,growth,[10],102%
same,growth,[11],103%
same,growth,[12],100%
same,growth,[13],92%
same,growth,[14]; 10 µM unless noted,108%
same,growth,[15],104%
same,growth,[16],103%
same,growth,[17],90.9%
same,growth,[18],94.4%
